Experimental findings from PMC12864922, “TDP-43 directly inhibits mRNA accumulation in neurites through modulation of mRNA stability” are described below.

The full ranking holds about 9,900 sequences; the median of “r (bound/input frequency ratio)” is about 0.7, and the highest 2% start at about 6.5. Shown is part of a subset that was picked to be rich in the highest values.

B1: ENSMUSG00000058297.291|Spock2|95:100 (ssRNA)
RNA: GGGAGUUCUACAGUCCGACGAUCGCUUCGAUAUCCGCAUGCUAAGAGAGAGAGAGAAAGAGAGAGAGAAUGAGAGAGAAUGAGAGAGAGAAUACCCGAGGGCCACCCUGAUGCCCAGGAAGAGUGAGGGCAGCCCCCACACACGUGGAAGAGGCUGGGCAGCUAGCUACUGGGGACCUUGUGCUGAGGCUUCCAGGACAAAGCCCCAGUCUGGCUCUCCCCCAGCCUCUCAGGGGCACUGGCUGGUCACAUCCACUGAGUAUUGAUCGGUUGGACUUUAGGGAAGAGCCUCCUCCUUCCCAUUCUCUUGCGGUCGCACUAGUGUGGAAUUCUCGGGUGUCAAGG
B2: ENSMUSG00000058297.294|Spock2|77:82 (ssRNA)
RNA: GGGAGUUCUACAGUCCGACGAUCGCUUCGAUAUCCGCAUGCUAAGAGAGAAUGAGAGAGAAUGAGAGAGAGAAUACCCGAGGGCCACCCUGAUGCCCAGGAAGAGUGAGGGCAGCCCCCACACACGUGGAAGAGGCUGGGCAGCUAGCUACUGGGGACCUUGUGCUGAGGCUUCCAGGACAAAGCCCCAGUCUGGCUCUCCCCCAGCCUCUCAGGGGCACUGGCUGGUCACAUCCACUGAGUAUUGAUCGGUUGGACUUUAGGGAAGAGCCUCCUCCUUCCCAUUCCUUUCUGCCACCCUGGACUCUUGCGGUCGCACUAGUGUGGAAUUCUCGGGUGUCAAGG
B3: ENSMUSG00000058297.292|Spock2|89:94 (ssRNA)
RNA: GGGAGUUCUACAGUCCGACGAUCGCUUCGAUAUCCGCAUGCUAAGAGAGAAAGAGAGAGAGAAUGAGAGAGAAUGAGAGAGAGAAUACCCGAGGGCCACCCUGAUGCCCAGGAAGAGUGAGGGCAGCCCCCACACACGUGGAAGAGGCUGGGCAGCUAGCUACUGGGGACCUUGUGCUGAGGCUUCCAGGACAAAGCCCCAGUCUGGCUCUCCCCCAGCCUCUCAGGGGCACUGGCUGGUCACAUCCACUGAGUAUUGAUCGGUUGGACUUUAGGGAAGAGCCUCCUCCUUCCCAUUCCUUUCCUCUUGCGGUCGCACUAGUGUGGAAUUCUCGGGUGUCAAGG
B4: ENSMUSG00000061578.830|Ksr2|59:63;101:105;176:180 (ssRNA)
RNA: GGGAGUUCUACAGUCCGACGAUCGCUUCGAUAUCCGCAUGCUAAUAGAAACAGCAUUCUGGCUCACAGUUUCAAAGGGCUCAGUCCAUAGCUGCCUGACUCACACAUUCUAGGCCUUUCUUGAGGCAAGUGUUCAUCAUGAUACACACAGGGUGAGGAGGAGUUUCUUCAUGGCAAACAGGAAGCAAAGAGCAAUACAGGAAAAGGUCAGGGGUGAGAACACACAUUGCCACUUCCUCCAGCUAGGACCUUUGAGCAUCACAUUGUGAAGCCAUCCAGGGACUUGGGGGUUAGGUCAGAGGUACUCUUGCGGUCGCACUAGUGUGGAAUUCUCGGGUGUCAAGG
B5: ENSMUSG00000032194.214|Kank2 (ssRNA)
RNA: GGGAGUUCUACAGUCCGACGAUCGCUUCGAUAUCCGCAUGCUAUUGUUGUUGUUUCUUUGUUUCUUUUCUUCAUAAAGAAGAAAAAGGAAACAACUUCUAGAUGUGCCUUGCGAUAGGGAGGACUUUGUCCUCUCAAGUCUCCCUGUCGUAUCCAGAUCACAGCUGAACCCACUGGGCCUUGGCGCCAAACCUCAGCAGGGCAGCAUUGAGACUCAUGGACUAAAGGAAAGUGUUCACUCUUCUAGACAAGUGGGUCUCUUGGUUUGAUGGAGUCUUACUCCGCUUGAGUUUUGUAGAAGGGGCUCUUGCGGUCGCACUAGUGUGGAAUUCUCGGGUGUCAAGG
B6: ENSMUSG00000029636.67|Wasf3|73:79;237:241 (ssRNA)
RNA: GGGAGUUCUACAGUCCGACGAUCGCUUCGAUAUCCGCAUGCUACCAUCCUGAUUUGGUGGGCUUGCCACGUAUCUGCGCAGCUGCCCCACGUCAGCUCUCUGCAAGAUCACUGGCACACACACUCAGUGAUGUCUUCCAACCAGUGGGUGAUACGUUUUCCUGUUUCUUCCCUUUGCAAAUUGAAUUCCAGGUAGAUAUGGUUGUAGAGGGGAAAGUUUAACAAAUCAGAAUGAAAUGUUUGUCUGUUUGCACACUGGGCCUGGUGGCCUCCAAGGAAAACACAACGAUCGUUUGCUUUCUCUCUCUUGCGGUCGCACUAGUGUGGAAUUCUCGGGUGUCAAGG
B7: ENSMUSG00000061578.1419|Ksr2|3:7;229:233 (ssRNA)
RNA: GGGAGUUCUACAGUCCGACGAUCGCUUCGAUAUCCGCAUGCUAAUCAUACAUCUUGAUUCUCCAUUUUCCUUCUGGACCACAUGUCUCUUCCUUUUCCUUUUUAGAUCUGUCUUGCUCUCUGUCUCUCUCACUCAUUGCCAACAUGUUGCUGGGAAAGAAUAUUUGAUUUAGAUGCCAAUCAGGAAGGCAAGUAGGAUGGAUGGAUGAGUGAGUGGAUAGGUAGGUAUAUAAAUGGAUGGAUGGGUGAUGGAUGGGUAAAUGAAUGGAUAGCAUACUGAAUGAAUGGAUGAUGGAUGAAUGGACUCUUGCGGUCGCACUAGUGUGGAAUUCUCGGGUGUCAAGG
B8: ENSMUSG00000029636.450|Wasf3 (ssRNA)
RNA: GGGAGUUCUACAGUCCGACGAUCGCUUCGAUAUCCGCAUGCUAGAUGGAUGGAUGAGUGGAUGGAUAAUAGGUUGAUGGGUGGAUAGGUAGAUGAGUGAAUAGAUAGAUAUAGAUCAGUGGGAGGAUUGGAAAGUAGGUGAAUGAAUGGAUGGCAGAUAGAUGGAUCAAUUACAGAUGGAUGGAUGCAUGGAAUAGAUAGGUGGAUGGGUGGUGGCUAGAAGGUGCCUGAGUCUGCACAUCACUGCACUGAGAAGGCAAAUGAGUACAUUAUACUAUUAGCACCAAACCCCAAGCUUCAGUAUCUCUUGCGGUCGCACUAGUGUGGAAUUCUCGGGUGUCAAGG
B9: ENSMUSG00000029636.441|Wasf3 (ssRNA)
RNA: GGGAGUUCUACAGUCCGACGAUCGCUUCGAUAUCCGCAUGCUAGUGGAUGGUUGAGUGGGUGGAUUCAUGAUGGAUGGAUGGAUGGAUGGAUGGAUGGAUGGAUGGAUGAGUGGAUGGAUAAUAGGUUGAUGGGUGGAUAGGUAGAUGAGUGAAUAGAUAGAUAUAGAUCAGUGGGAGGAUUGGAAAGUAGGUGAAUGAAUGGAUGGCAGAUAGAUGGAUCAAUUACAGAUGGAUGGAUGCAUGGAAUAGAUAGGUGGAUGGGUGGUGGCUAGAAGGUGCCUGAGUCUGCACAUCACUGCACUCUCUUGCGGUCGCACUAGUGUGGAAUUCUCGGGUGUCAAGG

Sequence of TDP-43 (Q13148 whole entry): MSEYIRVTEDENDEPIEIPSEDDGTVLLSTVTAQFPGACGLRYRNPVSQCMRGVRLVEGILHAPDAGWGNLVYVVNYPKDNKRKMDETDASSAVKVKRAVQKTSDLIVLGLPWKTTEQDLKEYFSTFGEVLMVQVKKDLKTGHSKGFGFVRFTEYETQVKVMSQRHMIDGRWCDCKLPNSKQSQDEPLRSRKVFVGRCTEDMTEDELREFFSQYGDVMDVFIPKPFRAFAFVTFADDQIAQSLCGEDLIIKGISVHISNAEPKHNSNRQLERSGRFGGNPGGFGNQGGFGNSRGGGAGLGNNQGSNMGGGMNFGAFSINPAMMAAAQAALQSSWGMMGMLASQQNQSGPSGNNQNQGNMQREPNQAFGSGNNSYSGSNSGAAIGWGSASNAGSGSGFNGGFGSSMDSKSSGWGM

The test has as its target TDP-43 (Homo sapiens, UniProt Q13148 1-414). Put plainly: RNA Bind-n-Seq with designed 260-mer pool; 25 mM Tris-HCl, 150 mM KCl, 3 mM MgCl2, BSA (printed 500 mg/mL), 20 units/mL SUPERase IN; pH not stated; 500 nM RNA pool, 1 h, 4 C; TDP-43 5, 50, 500 nM; high values mean tight binding. Particulars: protein: recombinant; tags: SBP (GST cleaved off with PreScission; pGEX-GST-SBP). An outline of the steps: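 Recombinant SBP-tagged TDP-43 at 5, 50 or 500 nM was captured on streptavidin beads, then incubated 1 h at 4 °C with 500 nM of an in vitro-transcribed 260-nt 3′ UTR oligo pool in 25 mM Tris-HCl, 150 mM KCl, 3 mM MgCl2, BSA and SUPERase IN. Bound RNA was washed, eluted with biotin, reverse transcribed, PCR-amplified and sequenced. Binding is R, each oligo's mapped-read-normalized abundance in the bound sample divided by its abundance in input. Duplicates used two independent protein batches.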
Consider B1, for which the binding signal was 8.71 R (bound/input frequency ratio).
Next, B2: 2.62 R (bound/input frequency ratio).
Next, B3: 5.57 R (bound/input frequency ratio); B4: 0.325 R (bound/input frequency ratio).
In the case of B5 it was 0.273 R (bound/input frequency ratio); in that of B6, 1.65 R (bound/input frequency ratio).
With B7, the binding signal is 2.26 R (bound/input frequency ratio).
Next, B8: 6.13 R (bound/input frequency ratio); B9: 7.11 R (bound/input frequency ratio).
